High-throughput results: PubChem, several laboratories
Most compounds without a hit are left out; they make up all but 5.9% or so of the library.
ABHD5 PLIN5 PPI: ABHD5-PLIN5 protein interaction inhibition; inhibition, % at 4 µM; 360,000 compounds, 0.78% hits; Split G. princeps luciferase complementation, luminescence, 4 h; Q00G26+Q8WTS1;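 active = inhibition above the mean inhibition across every tested compound plus 3 SD, cut at about 22% in these data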;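 also: 0% = DMSO only wells and the 100% control is not disclosed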
ALR inh: human ALR oxidase inhibition via reduced H2O2. inhibition, % (no concentration beside the values). 290,000 compounds, 3.8% hits. purified ALR, DTT oxidation, H2O2 HRP-luminol luminescence. P55789;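 active = mean replicate inhibition above about 79%, with every replicate also reaching it, limit read from the data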
Target sequence (P55789 whole entry, looked up): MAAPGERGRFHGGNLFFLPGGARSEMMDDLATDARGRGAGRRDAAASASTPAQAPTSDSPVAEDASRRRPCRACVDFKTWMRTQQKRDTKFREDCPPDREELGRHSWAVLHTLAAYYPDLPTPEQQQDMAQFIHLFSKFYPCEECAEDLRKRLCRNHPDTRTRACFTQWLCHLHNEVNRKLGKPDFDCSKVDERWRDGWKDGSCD
PRMT1 inh: blocks human protein arginine methyltransferase 1 | recombinant PRMT1, activity-based probe fluorescence polarization | inhibition, % at 2.79 µM | 370,000 compounds, 1.3% hits | AID 652257;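 active = inhibition above about 21% made by adding two undisclosed values, limit read from the data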
LANA-H2B inh: blocks KSHV LANA binding to histone H2A/H2B; 320,000 compounds, 0.6% hits; cell-free LANA-H2A/H2B peptide, fluorescence polarization; inhibition, % (concentration not given with the values); AID 2629; Q9QR71; in the data active = inhibition mostly above about 10%, no sharp cut-off; inactive = mostly below about 6.7%
Rtt109 HAT inh: inhibitors of Candida albicans Rtt109/Vps75 histone acetyltransferase. purified Rtt109/Vps75, ThioGlo CoA-SH fluorescence, 4 h. inhibition, % at 34.9 µM. 330,000 compounds, 0.16% hits;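 active = inhibition of at least 50% in every replicate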
Target sequence (Q5AAJ8 whole entry, looked up): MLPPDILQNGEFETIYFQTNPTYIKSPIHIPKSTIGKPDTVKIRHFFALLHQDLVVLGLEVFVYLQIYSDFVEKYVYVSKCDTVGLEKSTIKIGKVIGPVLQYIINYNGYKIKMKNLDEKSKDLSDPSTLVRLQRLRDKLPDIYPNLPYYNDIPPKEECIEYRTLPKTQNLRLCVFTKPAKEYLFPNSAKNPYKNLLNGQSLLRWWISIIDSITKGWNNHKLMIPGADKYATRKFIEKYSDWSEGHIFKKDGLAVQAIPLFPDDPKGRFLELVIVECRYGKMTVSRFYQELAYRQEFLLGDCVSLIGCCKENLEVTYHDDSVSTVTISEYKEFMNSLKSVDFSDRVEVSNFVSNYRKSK
rCAG RNA binder: binds r(CAG) RNA repeats | inhibition, % at 3 µM | 370,000 compounds, 1.3% hits | r(CAG) RNA repeat, TO-PRO-1 dye displacement fluorescence;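 active = inhibition above the plate cutoff, the mean of all test compounds on that plate plus 3 SD, cut at about 35% in these data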;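 also: 0% = DMSO alone and 100% = 100 µM mitoxantrone as full dye displacement; higher means more dye released from RNA so lower well fluorescence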
PRMT1 confirm: confirmation of human PRMT1 inhibitors; shares compounds with PRMT1 inh; recombinant His-PRMT1, activity-based probe fluorescence polarization; inhibition, % at 2.79 µM; 3,300 compounds, 42% hits; AID 687036;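 active = mean inhibition across replicates above the hit cutoff derived for the earlier primary screen, cut at about 22% in these data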
Starred values were filed as active, the others as inactive; ? = inconclusive; nt = no result shown; ! = not active in a repeat.

SMILES	ABHD5 PLIN5 PPI	ALR inh	PRMT1 inh	LANA-H2B inh	Rtt109 HAT inh	rCAG RNA binder	PRMT1 confirm
COc1ccc(O)c(/C=c2/sc3nc4cc(C)c(C)cc4n3c2=O)c1	-0.7	nt	39.5*	nt	6.2	20.6	69.5*
O=C(C1CCN(C2CC(=O)N(c3ccc(Cl)cc3)C2=O)CC1)N1CCOCC1 (stereo not drawn)	11.6	nt	26.8*	3.0	3.3	-0.6	9.5
O=C1c2cccc(-c3ccc(C(F)(F)F)cc3)c2C2CC=CCN12 (stereo not drawn)	5.4	nt	-0.8	nt	nt	-0.8	nt
N#Cc1ccc(C(=O)NCC2CCN(C(=O)C(=O)c3cccs3)CC2)cc1	nt	nt	2.2	nt	nt	4.0	nt
COc1ccccc1N1C(=O)C(Cl)=C(Nc2ccccc2O)C1=O	1.5	nt	40.3*	nt	75.0*	18.0	25.8*
Cc1ccc(C(=O)C2CCN(CC(=O)N3CCOCC3)CC2)cc1	nt	nt	3.0	nt	nt	-0.1	nt
NC(=O)SCC(=O)Nc1ccc(Cl)cc1	-0.7	99.2*	65.2*	-0.4	-2.5	5.7	87.6*
O=C1/C(=C/c2ccccn2)SC(=S)N1Nc1ncc(C(F)(F)F)cc1Cl	-10.0	nt	34.1*	nt	-2.0	7.6	18.8
OCCN1CCN(C(=S)c2ccc(Cl)c(Cl)c2)CC1	-7.9	nt	78.0*	1.6	0.6	0.3	77.8*
Oc1c(C=Nc2ccc(Cl)cn2)sc2ccccc12	1.4	-28.9	40.5*	2.4	7.1	-1.9	3.7
COc1ccc(CNC(=O)C[C@H]2C[C@H](C(=O)N3CCCCC3)[C@@]3(C)c4[nH]c5cc(-c6ccco6)ccc5c4CCN3C2=O)cc1OC	-4.1	nt	8.6	nt	-1.6	11.1	nt
Cc1cccc(C)c1NC(=O)/C(=C/c1ccco1)c1ccccc1	14.9	-2.1	26.0*	-0.3	-3.2	-0.8	3.8
CCOC(=O)C(Sc1nn(C)c(=S)s1)C(C)=O (stereo not drawn)	-5.2	93.8*	36.3*	0.6	-5.5	5.1	1.3
Cc1nn(C)c(-c2n[nH]c(=S)n2Cc2ccco2)c1Cl	-2.8	32.7	28.3*	-1.6	1.6	18.3	3.1
NC(=O)C1Cc2ccccc2CN1C(=O)c1cccc(Oc2ccccc2)c1 (stereo not drawn)	8.5	nt	106.2*	0.4	10.7	-2.7	6.8
O=C(C=Cc1ccco1)c1ccco1	15.8	nt	42.8*	nt	-1.2	24.7	11.3
CCCn1c(CCC(=O)O)ccc1-c1ccccc1	-2.3	25.9	-0.8	1.5	-14.8	4.0	nt
Cc1c(N2C(=O)/C(=C\c3ccccc3O)SC2=S)c(=O)n(-c2ccccc2)n1C	-20.4	15.2	47.1*	-9.9	0.1	0.7	82.7*
O=C(COc1ccccc1)Nc1ccc(S(=O)(=O)Nc2ccccn2)cc1	-7.5	nt	31.5*	-5.3	0.3	7.5	12.8
N#CSCC(=O)c1cccc2ccccc12	-29.6	nt	59.9*	2.5	3.2	16.3	46.7*
CN1C(=O)C[C@@](C#N)(C(=O)N2CCOCC2)[C@H]1c1ccccc1	nt	nt	-0.1	nt	nt	0.9	nt
Cc1c(C(=O)O)nn(-c2cccc(C(F)(F)F)c2)c(=O)c1C#N	-2.3	-26.0	29.4*	-2.8	5.1	2.4	0.2
Cc1cc(C)nc(SCCc2ccncc2)n1	-5.8	nt	29.6*	4.8	34.9	2.4	11.2
Cc1cccc(S(=O)(=O)C(C#N)c2nc3ccccc3nc2N2CCCC2)c1 (stereo not drawn)	-22.4	-17.7	25.2*	4.8	-4.6	13.2	5.0
CCNc1nc(NCC)n2c(SCC(=O)Nc3ccc(Br)cc3F)nnc2n1	-14.9	98.3*	37.4*	8.3	4.6	-3.8	15.5
SMILES	ABHD5 PLIN5 PPI	ALR inh	PRMT1 inh	LANA-H2B inh	Rtt109 HAT inh	rCAG RNA binder	PRMT1 confirm
O=C(Nc1cccc(Br)c1)OC1CC2CC1[C@H]1CCCCN1C2 (stereo partly drawn)	nt	nt	1.9	nt	nt	12.7	nt
CC1(C(=O)CSc2nc3ccccc3[nH]2)CCC(=O)O1 (stereo not drawn)	-38.2	66.2	60.3*	1.7	-2.7	7.1	40.6*
CCCCNC(=O)C1CCCN1C(=O)Nc1cc(Cl)cc(Cl)c1 (stereo not drawn)	nt	nt	2.0	nt	nt	3.4	nt
Cc1cccc(NC(=S)NNc2ncc(C(F)(F)F)cc2Cl)c1	0.4	7.5	1.0	-4.1	5.7	4.8	nt
COC(=O)[C@]12C[C@H](CC(=O)NCc3ccc(OC)c(OC)c3)C(=O)N(Cc3ccco3)C1=C[C@H](C(C)(C)C)O[C@@H]2C	nt	nt	1.7	nt	nt	0.1	nt
Cc1ccc(CNC(=O)C2CC(c3cccc(F)c3)=NO2)cc1 (stereo not drawn)	1.3	-1.8	1.2	1.7	-2.3	-3.0	nt
COC(=O)CSc1nc(SCc2ccc(C)cc2)nc2c1CCCC2	-7.1	-9.8	-1.1	7.9	-11.9	2.4	nt
CCCCCC[C@@H](CCCc1ccccc1OC)CN(CCCC)S(C)(=O)=O	nt	nt	4.4	nt	nt	2.1	nt
COc1cc(OC)cc(C(=O)NC(=S)NNC(=O)Cc2cccs2)c1	-5.7	99.3*	27.8*	6.8	0.9	10.6	3.4
Cn1c(=O)cc(OCCCC(=O)Nc2cc(C(F)(F)F)ccn2)c2ccccc21	nt	nt	2.4	nt	nt	nt	nt
CCN1C(=O)CC(SC2CC(=O)N(CC)C2=O)C1=O (stereo not drawn)	2.3	nt	33.0*	nt	-4.4	0.6	26.6*
Cc1nc2sc(C(c3ccco3)N3CCN(c4ccc(F)cc4)CC3)c(O)n2n1 (stereo not drawn)	-5.5	93.7*	25.3*	0.0	-12.2	7.8	-2.9
O=C(NC1CCCCC1)C(c1ccncc1)n1c(=O)c(-c2cc3ccccc3[nH]2)nc2ccccc21 (stereo not drawn)	0.7	nt	6.1	nt	nt	13.3	nt
CCCCn1c(N)c(Br)c(=O)[nH]c1=O	-0.1	-0.6	8.1	0.0	-9.0	-3.7	nt
COc1ccc(/C=C/C(=O)c2ccoc2)cc1	10.8	6.3	10.8	-1.0	10.4	10.3	nt
C/C(=N\Nc1ccc(Cl)c(C(=O)O)c1)c1ccc[nH]1	0.6	?	31.6*	-0.7	4.3	33.1	5.1
COc1cc(C=O)ccc1OCCCOc1ccccc1[N+](=O)[O-]	-0.2	nt	-0.1	-1.4	0.0	0.7	nt
O=[N+]([O-])c1ncccc1OCCOc1ccc(Cl)cc1Cl	nt	nt	6.3	nt	nt	nt	nt
COc1ccccc1C(=O)NCCC(=O)N1CCCCC1	3.4	-15.0	2.1	-18.0	1.7	-4.3	nt
O=[n+]1c2c(n([O-])c3ccccc31)CCCC2	-3.4	-7.9	76.2*	2.0	-2.1	2.1	-1.5
